High-throughput results from PubChem BioAssay.
MsrA inh = bovine MsrA inhibition; purified bovine MsrA, absorbance read-out; inhibition, % at 15.5 µM; 0.75% of 360,000 active; AID 651718; in the data active = inhibition above about 4.5%;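 also: 0% = vehicle wells with enzyme and 100% = reference inhibitor wells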
MsrA act = bovine methionine sulfoxide reductase A activation | purified bovine MsrA, absorbance read-out | activation, % at 10.6 µM | 0.3% of 360,000 active; in the data active = activation above about 7.5%;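 also: 0% = vehicle and 100% = reference activator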
p-CIP stab down = p/CIP protein destabilization; decrease of EGFP signal, % at 10 µM; Q05BA5; 0.01% of 290,000 active; F442A p/CIP-EGFP cells, EGFP fluorescence, 16 h; AID 1984;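 active = EGFP signal decrease of at least 30% at 10 µM or well 3 SD below plate mean, unless failing retest; inactive = the rest, including hits failing retest or dose response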
14-3-3 Bad inh = disrupts binding of bovine 14-3-3 zeta to phospho-Bad peptide; P63103; TR-FRET 14-3-3zeta/Dy647-pBad peptide displacement, 1 h; inhibition, % at 21.7 µM; 0.71% of 220,000 active;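 active = inhibition above about 70%, limit read from the data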;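 also: 0% = full 14-3-3 plus peptide FRET controls and 100% = background without 14-3-3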
Target sequence (P63103 whole entry, looked up): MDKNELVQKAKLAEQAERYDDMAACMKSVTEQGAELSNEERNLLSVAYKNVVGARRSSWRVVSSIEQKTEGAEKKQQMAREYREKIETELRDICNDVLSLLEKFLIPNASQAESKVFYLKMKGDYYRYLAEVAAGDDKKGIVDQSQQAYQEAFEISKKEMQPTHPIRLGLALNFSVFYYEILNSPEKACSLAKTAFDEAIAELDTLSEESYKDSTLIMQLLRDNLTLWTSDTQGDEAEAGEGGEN
Active calls of the source: *; nt = not tested or not shown; [ ] = dose if it differs, or a comment. Most compounds without a hit are left out; they make up all but 1.4% or so of the library.

SMILES	MsrA inh	MsrA act	p-CIP stab down	14-3-3 Bad inh
CC(=O)/C(C#N)=C1\NC(=O)C(Cc2ccccc2Cl)S1 (stereo not drawn)	4	-4	-14	74*
COc1ccc(-n2c(SCC(=O)N3CCc4ccccc43)nnc2-c2c[nH]c3ccccc23)cc1	-1	-6	-3	78*
O=[N+]([O-])c1cc(S(=O)(=O)N2CCOCC2)ccc1N1CCCC1	0	1	2	-1
COC(=O)[C@]12C[C@H](CC(=O)NCc3ccccc3)C(=O)N(CCC3=CCCCC3)C1=C[C@H](COCc1ccccc1)O[C@@H]2C	1	nt	nt	nt
N=C1/C(=C\c2ccc(-c3ccc(C(=O)O)cc3)o2)C(=O)N=C2SC=C(c3ccccc3)N12	0	-3	4	80*
Cc1nc(NC(=O)c2ccccc2)sc1-c1csc(Nc2ccc(Cl)cc2)n1	nt	nt	-20	70*
COc1ccc(CN2C(=O)c3cccnc3C2Nc2ccc(OC)c(Cl)c2)cc1 (stereo not drawn)	0	-6	-2	83*
COC(=O)c1cccc(Nc2nc(-c3cccnc3)nc3ccccc23)c1	1	-4	-8	8
COc1cc2c(C)nc3onc(-c4ccccc4)c3c2cc1OC	2	-3	-6	3
Cc1nc(=O)c(-c2ccccc2)c(C)n1CCCO	-1	-7	7	90*
CCOC(=O)c1cc(-c2ccc(/C=C3/C(=O)NC(=O)C(C#N)=C3C)o2)ccc1Cl	0	-10	-5	77*[fluorescence artefact?]
CCNc1ccc(Br)cc(C(=O)/C=C/c2c(Cl)cccc2Cl)c1=O	nt	5	-8	83*[fluorescence artefact?]
CNC(=S)N(CCc1ccc(S(N)(=O)=O)cc1)C1CC(=O)N(c2ccccc2F)C1=O (stereo not drawn)	0	-2	-14	79*
Clc1ccc(-c2nnnn2-c2ccc(Cl)c(Cl)c2)cc1Cl	16*	-2	2	6
COc1cc(-c2ncc3ccccn23)cc(OC)c1OC	1	-1	-8	73*
COC1=C/C(=C/c2c(N)n3nc(-c4ccc(C)cc4)sc3nc2=O)C=CC1=O	4	-5	-33	72*
O=C(CSc1nc(-c2ccc(F)cc2)nc2ccc(F)cc12)Nc1cccc(C(=O)O)c1	1	-6	3	-6
Cc1c(C#N)c(N=CN(C)C)c(C(=O)c2ccc(Br)cc2)n1-c1ccccc1	2	1	-10	2
Cc1ccsc1C(=O)NCCC(c1ccccc1)c1ccccc1	0	-7	14	11
CC1CCN(C(c2cccs2)c2nnnn2Cc2ccccc2)CC1 (stereo not drawn)	-1	2	-5	79*
Cc1ccc(OC2=NS(=O)(=O)c3ccccc32)cc1	1	-6	6	27
CN1C(=O)NC(c2ccc(O)cc2)C(C(=O)c2cccs2)C1(O)C(F)(F)F (stereo not drawn)	4.5*	-11	-11	0
Cc1nc(NC(=O)c2ccco2)sc1-c1csc(Nc2ccc(Cl)cc2Cl)n1	2	-3	-16	87*[fluorescence artefact?]
COc1ccc(S(=O)(=O)Nc2ccccc2C(=O)NC2CC2)cc1NC(C)=O	1	-1	nt	nt
COc1ccccc1CNC(=O)COc1ccc(S(=O)(=O)N2CCCC2)cc1	-1	-10	12	nt
SMILES	MsrA inh	MsrA act	p-CIP stab down	14-3-3 Bad inh
Cc1cc(=O)[nH]c(NN=Cc2c(Cl)cccc2Cl)n1	1	5	nt	nt
Cc1ccc(C2(C)NC(=O)N(CC(=O)NC3CCCCC3)C2=O)cc1 (stereo not drawn)	1	0	nt	nt
COc1ccc(CN2CCOCC2)c(C)c1C	0	-4	-17	71*
CCNC(=O)N1CCN(c2ccc(N3CCN(Cc4ccccc4)[C@H](C)C3)c(C)c2)[C@@H](C)C1	0	nt	nt	nt
Cc1cccc2nc(C(=O)Nc3cccc(C(=O)NC4CC4)c3)cn12	0	-4	nt	nt
Cc1ccc(CNC(=O)[C@H]2O[C@@H](n3cnc4c(N)ncnc43)[C@H](O)[C@@H]2O)o1	0	1	nt	nt
O=C(Nc1nccs1)c1cccc(NC(=O)C(F)(F)F)c1	4	-11	-5	1
COc1ccc(/C=C2\C(=O)NC(=S)N2C(=O)c2ccc(F)cc2)cc1	1	1	9	89*[fluorescence artefact?]
COC(=O)C1=C(C)N(Cc2ccccc2C(F)(F)F)C(=NCc2cc(OC)c(OC)c(OC)c2)NC1c1ccccc1C(F)(F)F (stereo not drawn)	0	nt	nt	nt
CCOC(=O)C1CCCCN1Cc1cc(OC)ccc1OC (stereo not drawn)	0	-1	-14	91*
C/C(=N\NC(N)=O)c1ccc(-n2ccnc2)cc1	2	-3	1	-13
COC(=O)[C@]12C[C@H](CC(=O)NCCC(C)C)C(=O)N(Cc3ccccc3)C1=C[C@H](C1CCCC1)O[C@@H]2C	1	nt	nt	nt
CC(C)c1nnc(NC(=O)C2CCCN2C(=O)Nc2ccccc2F)s1 (stereo not drawn)	-1	-1	-4	2
CSc1ccc(CN(C)C(=O)COc2ccc(C(=O)c3ccccc3)cc2)cc1	0	-1	8	nt
CN(/N=C/c1ccncc1)C1=NS(=O)(=O)c2ccccc21	3	-3	-10	79*
COc1ccc(/C=N/Nc2nonc2N)cc1OC	4	-2	-2	-4
CN(C)S(=O)(=O)n1cc(/C=C(\NC(=O)c2ccccc2)C(=O)NCCCN2CCOCC2)c2ccccc21	2	-2	2	nt
CCc1ccc(S(=O)(=O)/N=C2/C=C(Sc3ncn[nH]3)C(=O)c3ccccc32)cc1	nt	7	-6	84*[fluorescence artefact?]
Nc1nc2c(ncn2[C@@H]2O[C@H](C(=O)NCCc3c[nH]c4ccccc34)[C@@H](O)[C@H]2O)c(=O)[nH]1	0	nt	nt	nt
COC(=O)c1cc2c(c3c4cc(C)ccc4n(S(=O)(=O)c4ccc(OC)cc4)c13)C(=O)N(Cc1ccc(C(F)(F)F)cc1)C2	1	nt	nt	nt
CCCCCCCCN1C(=O)[C@H](CC(=O)NCCC(C)C)C[C@@]2(C(=O)OCC)CCC=C12	0	nt	nt	nt
c1ccc(N2CCN(C3CCSC3)CC2)cc1 (stereo not drawn)	-1	0	-7	71*
O=C(NCc1ccco1)/C(=C/c1cccnc1)NC(=O)c1cccc(Br)c1	1	-7	-12	77*[fluorescence artefact?]
COCc1[nH]nc2c1C(c1cccc(C(F)(F)F)c1)N(c1ccccc1)C2=O (stereo not drawn)	1	nt	nt	nt
CC1(C(=O)NS(=O)(=O)c2ccccc2Cl)CCN1C(=O)Cc1cc(F)ccc1F (stereo not drawn)	0	1	nt	nt
SMILES	MsrA inh	MsrA act	p-CIP stab down	14-3-3 Bad inh
Cc1cccc(N2CCN(C(=O)c3cccc(N4CCCC4=O)c3)C(C)C2)c1 (stereo not drawn)	0	-7	11	nt
O=C(O)CCC(=O)N1CCN(c2ccc(C(=O)c3ccc(F)cc3)cc2)CC1	4.7*	-10	1	-6
CC(C)N1C(=O)C(O)(C2COC(C)(C)CC2=O)c2ccccc21 (stereo not drawn)	1	-3	2	71*
CN(C)c1cccc2c(S(=O)(=O)NC(=O)[C@H]3O[C@@H](n4ccc(=O)[nH]c4=O)[C@H](O)[C@@H]3O)cccc12	1	nt	nt	nt
O=C1c2cccc3c([N+](=O)[O-])ccc(c23)C(=O)N1Cc1cccnc1	7.9*	-6	-66	27
COc1ccc2c(c1)O[C@H](c1ccc3c(c1)OCO3)[C@@H](OC(=O)N[C@H](C)C1CCCCC1)C2=O	nt	nt	-8	92*
COc1cc(OC)c(/C=N/NC(=O)c2ccc(NC(C)=O)cc2)cc1Br	1	-3	-4	76*
N=C(N)N=Nc1c(O)[nH]c2ccc(Br)cc12	4.6*	-1	-12	-7
COc1ccccc1CC(=O)N(Cc1ccccc1)c1ccc(C)cc1	-1	-1	-13	nt
